Potency data for nine compounds are collected here from PubChem BioAssay (NCATS).

The structures appear in SMILES notation. Inconclusive results are not listed. The source holds several records for some structures; these can differ, active in one and inactive in another. The source made the active and inactive calls. Calls follow the shape of the dose curve; as a rule, active = well fitted curve in the direction sought with a large enough effect; inconclusive = small, poorly fitted or top-dose-only effect, or another doubt; inactive = no such curve, though single readings can be large; an effect the other way counts as inactive or inconclusive.
Potency is read from the fitted curve at half-maximal effect.

The first assay in a line: MultiTox-Fluor Cytotoxicity Assay - LYMP1-002 - Dead Cells (AID 960). Also: nearly all actives have a fitted effect of over 60% in size. The note with it: LYMP1-002 lymphoblastoid cells, dead-cell protease fluorescence; series mostly up to 46.1 µM. In a few lines: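 Human lymphoblastoid LYMP1-002 cells, 2500/well, treated 16 h at 37 C; dead-cell protease cleavage of bis-AAF-R110 read by fluorescence (485/520); normalized to DMSO and 15 uM tetraoctylammonium bromide; AC50 from Hill fit.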
As for `CNC(=O)Oc1cccc2ccccc12`, the Potency result is “inactive”.
Regarding `O=C(CCl)c1ccc(Cl)cc1Cl`, the Potency is 7.94 µM (active).
In the case of `Oc1c(Br)cc(Br)cc1Br`, the Potency result is “inactive”.
The same measure, in the same setting: the entry for `COP(=O)(OC)OC=C(Cl)Cl` is “inactive”.

Another assay in a line: MultiTox-Fluor Cytotoxicity Assay - LYMP1-003 - Dead Cells (AID 961).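 Also: cells exposed to compound for 16 h at 37 °C; nearly all actives have a fitted effect of over 70% in size.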 Particulars: LYMP1-003 lymphoblastoid cells, dead-cell protease fluorescence; series mostly up to 92.2 µM. In a few lines:
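Human lymphoblastoid LYMP1-003 cells (2500/well) were treated with compounds for 16 hr at 37 C in complete medium. Dead-cell protease release was read by bis-AAF-R110 fluorescence (Ex/Em 485/520). AC50 came from Hill fits, normalized to DMSO and 15 uM tetraoctylammonium bromide.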
In the case of `CCCCCCCCCCCC[N+](C)(C)CCOc1ccccc1`, the Potency is 12.6 µM (active).
On the same count and under the same terms, the figure for `COC(=O)C1=C(C)NC(C)=C(C(=O)OC)C1c1ccccc1[N+](=O)[O-]` is 50.1 µM (active); for `CNC(=O)Oc1cccc2ccccc12` it is “inactive”; for `O=C(CCl)c1ccc(Cl)cc1Cl` it is 10 µM (active).
`CN(C)C(=S)SSC(=S)N(C)C`: the Potency is 12.6 µM (active).
Consider `CC[n+]1c(-c2ccccc2)c2cc(N)ccc2c2ccc(N)cc21`, for which the Potency is 39.8 µM (active).
On the same count and under the same terms, under `Oc1c(Br)cc(Br)cc1Br` stands “inactive”.
As for `C[C@@H]1C[C@@H]([C@H](O)CC2CC(=O)NC(=O)C2)C(=O)[C@@H](C)C1`, the Potency was 50.1 µM (active) and inactive.

The next assay is described as follows: MultiTox-Fluor Cytotoxicity Assay - LYMP1-003 - Live Cells (AID 962).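 Also: cells exposed to compound for 16 hours at 37 °C.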 Particulars: LYMP1-003 lymphoblastoid cells, MultiTox-Fluor live-cell protease fluorescence; series mostly up to 92.2 µM. In outline:
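LYMP1-003 lymphoblastoid cells, 2500/well in complete medium, treated 16 h at 37 C; live-cell protease cleavage of GF-AFC read by fluorescence (Ex/Em 405/510) after 60 min reagent; AC50 from Hill fits of concentration-response.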
With `CCCCCCCCCCCC[N+](C)(C)CCOc1ccccc1`, the Potency was 31.6 µM (active).
Consider `CNC(=O)Oc1cccc2ccccc12`, for which the Potency result is “inactive”.
The same measure, in the same setting: the figure for `O=C(CCl)c1ccc(Cl)cc1Cl` is 15.8 µM (active).
Turning to `CN(C)C(=S)SSC(=S)N(C)C`, the Potency was 50.1 µM (active).
Regarding `CC[n+]1c(-c2ccccc2)c2cc(N)ccc2c2ccc(N)cc21`, the Potency is 12.6 µM (active).
In the case of `Oc1c(Br)cc(Br)cc1Br`, the Potency result was “inactive”.
On the same count and under the same terms, under `COP(=O)(OC)OC=C(Cl)Cl` stands “inactive”.

Another assay in a line: Cell Viability - LYMP1-003 - Assay at 24 hr (AID 963). The note with it: LYMP1-003 lymphoblastoid cell viability; series mostly up to 92.2 µM. In outline:
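Human lymphoblastoid LYMP1-003 cells, 2500/well, treated 24 h at 37 C in complete medium. Viability read as intracellular ATP by CellTiter-Glo luminescence after 30 min at room temperature; AC50 from Hill-equation fits of qHTS concentration-response.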
Turning to `CCCCCCCCCCCC[N+](C)(C)CCOc1ccccc1`, the Potency was 12.6 µM (active).
Same read-out and setting: under `COC(=O)C1=C(C)NC(C)=C(C(=O)OC)C1c1ccccc1[N+](=O)[O-]` stands 50.1 µM (active).
`CNC(=O)Oc1cccc2ccccc12`: the Potency result was “inactive”.
Turning to `O=C(CCl)c1ccc(Cl)cc1Cl`, the Potency was 20 µM (active).
Regarding `CN(C)C(=S)SSC(=S)N(C)C`, the Potency was 15.8 µM (active).
Still for that read-out and setting: the figure for `CC[n+]1c(-c2ccccc2)c2cc(N)ccc2c2ccc(N)cc21` is 15.8 µM (active).
For the compound `Oc1c(Br)cc(Br)cc1Br`, the Potency entry is “inactive”.
The same measure, in the same setting: under `COP(=O)(OC)OC=C(Cl)Cl` stands “inactive”; under `C[C@@H]1C[C@@H]([C@H](O)CC2CC(=O)NC(=O)C2)C(=O)[C@@H](C)C1`, “inactive”.

Another assay in a line: Cell Viability - LYMP1-003 - Assay at 40 hr (AID 964). Also: nearly all actives have a fitted effect of over 60% in size. The note with it: LYMP1-003 lymphoblastoid viability; series mostly up to 92.2 µM. In a few lines: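 LYMP1-003 human lymphoblastoid cells, 2500/well, preincubated 5 h at 37 C, then treated with compound for 40 h at 37 C. Intracellular ATP read by CellTiter-Glo luminescence after 30 min at room temperature; AC50 from Hill-equation fits.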
For the compound `CCCCCCCCCCCC[N+](C)(C)CCOc1ccccc1`, the Potency was 31.6 µM (active).
The same measure, in the same setting: under `COC(=O)C1=C(C)NC(C)=C(C(=O)OC)C1c1ccccc1[N+](=O)[O-]` stands 39.8 µM (active).
Still for that read-out and setting: the figure for `O=C(CCl)c1ccc(Cl)cc1Cl` is 20 µM (active); for `CC[n+]1c(-c2ccccc2)c2cc(N)ccc2c2ccc(N)cc21` it is 6.31 µM (active); for `Oc1c(Br)cc(Br)cc1Br` it is “inactive”.
On to `COP(=O)(OC)OC=C(Cl)Cl`, for which the Potency is 6.31 µM (active) and inactive.
`C[C@@H]1C[C@@H]([C@H](O)CC2CC(=O)NC(=O)C2)C(=O)[C@@H](C)C1`: the Potency was 2 µM (active) and inactive.
